Potency and affinity values are given separately.

One assay relates to Staphylococcus aureus. The note with it: Concentration 32 ug.mL-1;; ASSAY_TEST Inhibition of Bacterial Growth; detection method Absorption (OD600); MEDIA CAMHB; plate type 384well; NBS; CORNING #3640; time 18 hr.
Another assay concerns Escherichia coli. As to conditions: Concentration 32 ug.mL-1;; ASSAY_TEST Inhibition of Bacterial Growth; detection method Absorption (OD600); MEDIA CAMHB; plate type 384well; NBS; CORNING #3640; time 18 hr.

For the compound `COc1ccc(NC(=O)Cn2nc3c(Oc4cccc(OC)c4)nccn3c2=O)cc1`, the values for the Inhibition in the assay on Staphylococcus aureus and with Escherichia coli were 14.33% and -3.37%, respectively.

For the compound `CC(C)c1nnc2c(=O)n(CC(=O)Nc3cccc(F)c3)c3ccccc3n12`, the Inhibition – broadly, the drop in the measured response relative to a control, in per cent – in the assay on Staphylococcus aureus is reported as 22.23%; in the assay with Escherichia coli, 3.96%.

With `CC(C)c1nnc2c(SCC(=O)Nc3ccc(Br)cc3)nc3ccccc3n12`, the Inhibition in the assay on Staphylococcus aureus amounted to 1.25%; in the assay with Escherichia coli, 1.75%.

For the compound `Cc1nnc2c(=O)n(CC(=O)Nc3ccccc3Cl)c3ccccc3n12`, the Inhibition in the assay with Staphylococcus aureus was 10.77%; with Escherichia coli it was -2.02%.

Regarding `CCc1nnc2c(SCC(=O)Nc3ccc(Br)cc3)nc3ccccc3n12`, the figures for the Inhibition with Staphylococcus aureus and in the assay with Escherichia coli were -16.96% and 0.98%, respectively.

For `COc1ccc(CNC(=O)Cn2nc3c(Oc4ccccc4C)nccn3c2=O)cc1`, the Inhibition in the assay on Staphylococcus aureus is 1.68%; in the assay on Escherichia coli it was -7.69%.

As to `CCOc1ccc(NC(=O)Cn2nc3c4cc(-c5ccc(C)c(C)c5)nn4ccn3c2=O)cc1`, the Inhibition is listed as -9.23% in the assay with Staphylococcus aureus and 1.9% with Escherichia coli.

Take `CCOC(=O)c1cccc(NC(=O)Cn2nc3c(Oc4cccc(C)c4C)nccn3c2=O)c1`: the results for the Inhibition in the assay on Staphylococcus aureus and with Escherichia coli were -16.27% and -3.26%, respectively.

As to `Cc1ccc(-c2ccc3nn(Cc4cccc(Br)c4)c(=O)n3n2)cc1`, the Inhibition in the assay on Staphylococcus aureus is on record as 2.3%; with Escherichia coli it was -6.95%.

In the case of `CC(C)CCNC(=O)Cn1nc2n(Cc3ccco3)c(=O)c3sccc3n2c1=O`, the Inhibition with Staphylococcus aureus is 8.27%; in the assay on Escherichia coli, 0.93%.

Take `COc1ccc(N2CCN(C(=O)Cn3nc4c(Oc5ccc(C)cc5)nccn4c3=O)CC2)cc1`: the Inhibition in the assay with Staphylococcus aureus is 4.51%; with Escherichia coli it was -5.74%.

For the compound `CCOc1ccc(NC(=O)Cn2nc3ccc(-c4ccc(C)c(C)c4)nn3c2=O)cc1`, the Inhibition is listed as 3.86% in the assay on Staphylococcus aureus and -6.73% with Escherichia coli.

The values above are taken from ChEMBL document CHEMBL4513146, “CO-ADD screening of Karazin Kharkiv National University (Ukraine) compounds”.
